Measurements taken from PubChem BioAssay AID1159580 (chemical genetic matrix, 2015).
Among all 5,500 compounds or so, about 2,000 (36%) were called active. Not shown: some 18% with an inconclusive outcome. Rule as the data show it: active = normalized growth mostly below about 0.91 (no sharp cut-off); inconclusive = no clear call, values can overlap the other calls; inactive = mostly above about 0.92. The list shows a part of the results.

Assay: chemical genetic growth profiling, strain panel (AID 1159580);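 also: tested at 20 µM; growth read once vehicle control cultures reached saturation at 30 °C; 1 = growth at the plate median or of vehicle wells; lower values mean less growth of the strain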
Details: growth OD

Measured: normalized growth

CC1C[C@H]2CC(=O)[C@H]3CCCN4CCC[C@H]2[C@]34C1 (stereo partly specified)
inactive: S. cerevisiae deletion strains, locus YAL021C, strain ccr4, stronger effect = lower value 1.01 | S. cerevisiae deletion strains, locus YAL026C, strain drs2, stronger effect = lower value 1.01 | S. cerevisiae deletion strains, locus YAL030W, strain snc1, stronger effect = lower value 1 | S. cerevisiae deletion strains, locus YBL061C, strain skt5, stronger effect = lower value 1.01 | S. cerevisiae deletion strains, locus YBR009C, strain hhf1, stronger effect = lower value 1 | S. cerevisiae deletion strains, locus YBR021W, strain FUR4, stronger effect = lower value 0.996 | S. cerevisiae deletion strains, locus YBR023C, strain chs3, stronger effect = lower value 1.02 | S. cerevisiae deletion strains, locus YBR171W, strain sec66, stronger effect = lower value 0.996 | S. cerevisiae deletion strains, locus YBR229C, strain ROT2, stronger effect = lower value 1 | S. cerevisiae deletion strains, locus YBR231C, strain swc5, stronger effect = lower value 0.993 | S. cerevisiae deletion strains, locus YBR279W, strain paf1, stronger effect = lower value 1.02 | S. cerevisiae deletion strains, locus YCL011C, strain gbp2, stronger effect = lower value 1.02 | S. cerevisiae deletion strains, locus YCL016C, strain dcc1, stronger effect = lower value 1.02 | S. cerevisiae deletion strains, locus YCL029C, strain bik1, stronger effect = lower value 1.02 | S. cerevisiae deletion strains, locus YCL061C, strain MRC1, stronger effect = lower value 1.01 | S. cerevisiae deletion strains, locus YCL069W, strain vba3, stronger effect = lower value 1.01 | S. cerevisiae deletion strains, locus YCR088W, strain abp1, stronger effect = lower value 1.01 | S. cerevisiae deletion strains, locus YDL005C, strain med2, stronger effect = lower value 1.01 | S. cerevisiae deletion strains, locus YDL035C, strain GPR1, stronger effect = lower value 1.03 | S. cerevisiae deletion strains, locus YDL040C, strain nat1, stronger effect = lower value 1.01 | S. cerevisiae deletion strains, locus YDL074C, strain BRE1, stronger effect = lower value 1.03 | S. cerevisiae deletion strains, locus YDL101C, strain DUN1, stronger effect = lower value 1.02 | S. cerevisiae deletion strains, locus YDL134C, strain PPH21, stronger effect = lower value 1.01 | S. cerevisiae deletion strains, locus YDL185W, strain tfp1, stronger effect = lower value 1.02 | S. cerevisiae deletion strains, locus YDL192W, strain arf1, stronger effect = lower value 1.02 | S. cerevisiae deletion strains, locus YDR001C, strain nth1, stronger effect = lower value 1.01 | S. cerevisiae deletion strains, locus YDR069C, strain doa4, stronger effect = lower value 1.02 | S. cerevisiae deletion strains, locus YDR101C, strain arx1, stronger effect = lower value 1.03 | S. cerevisiae deletion strains, locus YDR137W, strain rgp1, stronger effect = lower value 1.03 | S. cerevisiae deletion strains, locus YDR150W, strain NUM1, stronger effect = lower value 1 | S. cerevisiae deletion strains, locus YDR159W, strain sac3, stronger effect = lower value 1 | S. cerevisiae deletion strains, locus YDR162C, strain NBP2, stronger effect = lower value 1.03 | S. cerevisiae deletion strains, locus YDR195W, strain ref2 0.993 | S. cerevisiae deletion strains, locus YDR297W, strain sur2, stronger effect = lower value 1 | S. cerevisiae deletion strains, locus YDR318W, strain mcm21, stronger effect = lower value 1.02 | S. cerevisiae deletion strains, locus YDR334W, strain swr1, stronger effect = lower value 1 | S. cerevisiae deletion strains, locus YDR335W, strain msn5, stronger effect = lower value 1.01 | S. cerevisiae deletion strains, locus YDR388W, stronger effect = lower value 1.01 | S. cerevisiae deletion strains, locus YDR392W, strain spt3, stronger effect = lower value 0.954 | S. cerevisiae deletion strains, locus YDR502C, strain sam2, stronger effect = lower value 1.01 | S. cerevisiae deletion strains, locus YEL003W, strain gim4, stronger effect = lower value 1.01 | S. cerevisiae deletion strains, locus YEL037C, strain rad23, stronger effect = lower value 1.01 | S. cerevisiae deletion strains, locus YEL061C, strain CIN8 (second series), stronger effect = lower value 1.01 | S. cerevisiae deletion strains, locus YEL061C, strain CIN8, stronger effect = lower value 1.01 | S. cerevisiae deletion strains, locus YER015W, strain faa2, stronger effect = lower value 1.02 | S. cerevisiae deletion strains, locus YER016W, strain bim1, stronger effect = lower value 1.01 | S. cerevisiae deletion strains, locus YER110C, stronger effect = lower value 1.02 | S. cerevisiae deletion strains, locus YER111C, strain swi4, stronger effect = lower value 1 | S. cerevisiae deletion strains, locus YER155C, strain BEM2 (second series), stronger effect = lower value 1.04 | S. cerevisiae deletion strains, locus YER155C, strain BEM2, stronger effect = lower value 0.989 | S. cerevisiae deletion strains, locus YER167W, strain BCK2, stronger effect = lower value 1.01 | S. cerevisiae deletion strains, locus YFR010W, strain ubp6, stronger effect = lower value 1.01 | S. cerevisiae deletion strains, locus YGL078C, strain dbp3, stronger effect = lower value 1.01 | S. cerevisiae deletion strains, locus YGL086W, strain mad1, stronger effect = lower value 1.02 | S. cerevisiae deletion strains, locus YGL167C, strain pmr1, stronger effect = lower value 1.01 | S. cerevisiae deletion strains, locus YGL173C, strain kem1, stronger effect = lower value 1.01 | S. cerevisiae deletion strains, locus YGL227W, strain vid30, stronger effect = lower value 1.01 | S. cerevisiae deletion strains, locus YGL240W, strain doc1, stronger effect = lower value 0.996 | S. cerevisiae deletion strains, locus YGL248W, strain PDE1, stronger effect = lower value 1.01 | S. cerevisiae deletion strains, locus YGL253W, strain hxk2, stronger effect = lower value 1 | S. cerevisiae deletion strains, locus YGR135W, strain pre9, stronger effect = lower value 1.01 | S. cerevisiae deletion strains, locus YGR252W, strain gcn5, stronger effect = lower value 0.999 | S. cerevisiae deletion strains, locus YHR013C, strain ard1, stronger effect = lower value 1.02 | S. cerevisiae deletion strains, locus YHR027C, strain rpn1, stronger effect = lower value 1 | S. cerevisiae deletion strains, locus YHR030C, strain SLT2, stronger effect = lower value 1 | S. cerevisiae deletion strains, locus YHR079C, strain IRE1 (second series), stronger effect = lower value 1.01 | S. cerevisiae deletion strains, locus YHR094C, strain hxt1, stronger effect = lower value 1.02 | S. cerevisiae deletion strains, locus YHR129C, strain ARP1, stronger effect = lower value 1.01 | S. cerevisiae deletion strains, locus YHR142W, strain chs7, stronger effect = lower value 1.02 | S. cerevisiae deletion strains, locus YHR200W, strain rpn10, stronger effect = lower value 1.02 | S. cerevisiae deletion strains, locus YIL066C, strain RNR3, stronger effect = lower value 1.01 | S. cerevisiae deletion strains, locus YIL073C, strain SPO22, stronger effect = lower value 1.06 | S. cerevisiae deletion strains, locus YIL125W, strain kgd1, stronger effect = lower value 1.02 | S. cerevisiae deletion strains, locus YIR030C, strain dcg1, stronger effect = lower value 1.02 | S. cerevisiae deletion strains, locus YJL092W, strain hpr5, stronger effect = lower value 1.01 | S. cerevisiae deletion strains, locus YJL095W, strain BCK1 (second series), stronger effect = lower value 1.01 | S. cerevisiae deletion strains, locus YJL095W, strain BCK1, stronger effect = lower value 1.04 | S. cerevisiae deletion strains, locus YJL115W, strain asf1, stronger effect = lower value 1.01 | S. cerevisiae deletion strains, locus YJL129C, strain trk1, stronger effect = lower value 1.02 | S. cerevisiae deletion strains, locus YJL134W, strain LCB3, stronger effect = lower value 0.994 | S. cerevisiae deletion strains, locus YJL154C, strain vps35, stronger effect = lower value 1.02 | S. cerevisiae deletion strains, locus YJL164C, strain tpk1, stronger effect = lower value 1.01 | S. cerevisiae deletion strains, locus YJL166W, strain qcr8, stronger effect = lower value 1.01 | S. cerevisiae deletion strains, locus YJL168C, strain set2, stronger effect = lower value 1.01 | S. cerevisiae deletion strains, locus YJL187C, strain SWE1 (second series), stronger effect = lower value 1.03 | S. cerevisiae deletion strains, locus YJL187C, strain SWE1, stronger effect = lower value 1 | S. cerevisiae deletion strains, locus YJR043C, strain POL32, stronger effect = lower value 1 | S. cerevisiae deletion strains, locus YKL009W, strain mrt4, stronger effect = lower value 1.03 | S. cerevisiae deletion strains, locus YKL068W, stronger effect = lower value 1.01 | S. cerevisiae deletion strains, locus YKL085W, strain MDH1 (second series), stronger effect = lower value 1 | S. cerevisiae deletion strains, locus YKL085W, strain MDH1, stronger effect = lower value 1 | S. cerevisiae deletion strains, locus YKL160W, strain elf1, stronger effect = lower value 1.02 | S. cerevisiae deletion strains, locus YKL190W, strain CNB1, stronger effect = lower value 0.989 | S. cerevisiae deletion strains, locus YKR001C, strain vps1, stronger effect = lower value 1.02 | S. cerevisiae deletion strains, locus YKR026C, strain gcn3, stronger effect = lower value 1.01 | S. cerevisiae deletion strains, locus YKR091W, strain srl3, stronger effect = lower value 1.02 | S. cerevisiae deletion strains, locus YLL001W, strain dnm1, stronger effect = lower value 1.01 | S. cerevisiae deletion strains, locus YLL026W, stronger effect = lower value 1 | S. cerevisiae deletion strains, locus YLL041C, strain sdh2, stronger effect = lower value 1.01 | S. cerevisiae deletion strains, locus YLR027C, strain aat2, stronger effect = lower value 1.01 | S. cerevisiae deletion strains, locus YLR039C, strain RIC1, stronger effect = lower value 1.04 | S. cerevisiae deletion strains, locus YLR058C, strain SHM2, stronger effect = lower value 1.02 | S. cerevisiae deletion strains, locus YLR102C, strain apc9, stronger effect = lower value 1.02 | S. cerevisiae deletion strains, locus YLR221C, strain rsa3, stronger effect = lower value 1.02 | S. cerevisiae deletion strains, locus YLR258W, strain gsy2, stronger effect = lower value 1.03 | S. cerevisiae deletion strains, locus YLR262C, strain YPT6 (second series), stronger effect = lower value 1.01 | S. cerevisiae deletion strains, locus YLR262C, strain YPT6, stronger effect = lower value 1.12 | S. cerevisiae deletion strains, locus YLR268W, strain sec22, stronger effect = lower value 1.04 | S. cerevisiae deletion strains, locus YLR320W, strain mms22, stronger effect = lower value 1.02 | S. cerevisiae deletion strains, locus YLR330W, strain CHS5, stronger effect = lower value 1 | S. cerevisiae deletion strains, locus YLR342W, strain FKS1 (second series), stronger effect = lower value 0.993 | S. cerevisiae deletion strains, locus YLR342W, strain FKS1, stronger effect = lower value 1.02 | S. cerevisiae deletion strains, locus YLR357W, strain rsc2, stronger effect = lower value 0.995 | S. cerevisiae deletion strains, locus YLR370C, strain arc18, stronger effect = lower value 1.02 | S. cerevisiae deletion strains, locus YLR371W, strain rom2, stronger effect = lower value 1.02 | S. cerevisiae deletion strains, locus YLR384C, strain iki3, stronger effect = lower value 1.02 | S. cerevisiae deletion strains, locus YLR418C, strain cdc73, stronger effect = lower value 1.02 | S. cerevisiae deletion strains, locus YML016C, strain PPZ1, stronger effect = lower value 1.01 | S. cerevisiae deletion strains, locus YML032C, strain rad52, stronger effect = lower value 1.01 | S. cerevisiae deletion strains, locus YML120C, strain ndi1, stronger effect = lower value 1.01 | S. cerevisiae deletion strains, locus YML124C, strain tub3, stronger effect = lower value 1.01 | S. cerevisiae deletion strains, locus YMR058W, strain fet3, stronger effect = lower value 1.01 | S. cerevisiae deletion strains, locus YMR078C, strain ctf18, stronger effect = lower value 1.03 | S. cerevisiae deletion strains, locus YMR125W, strain sto1, stronger effect = lower value 1.01 | S. cerevisiae deletion strains, locus YMR129W, stronger effect = lower value 1.01 | S. cerevisiae deletion strains, locus YMR205C, strain PFK2, stronger effect = lower value 1.02 | S. cerevisiae deletion strains, locus YMR223W, strain ubp8, stronger effect = lower value 1.02 | S. cerevisiae deletion strains, locus YMR231W, strain pep5, stronger effect = lower value 1 | S. cerevisiae deletion strains, locus YMR307W, strain GAS1, stronger effect = lower value 1.01 | S. cerevisiae deletion strains, locus YNL067W, strain RPL9B, stronger effect = lower value 1.03 | S. cerevisiae deletion strains, locus YNL071W, strain lat1, stronger effect = lower value 1.02 | S. cerevisiae deletion strains, locus YNL128W, strain TEP1, stronger effect = lower value 1.03 | S. cerevisiae deletion strains, locus YNL153C, strain GIM3, stronger effect = lower value 1.01 | S. cerevisiae deletion strains, locus YNL209W, strain ssb2, stronger effect = lower value 1.01 | S. cerevisiae deletion strains, locus YNL233W, strain BNI4, stronger effect = lower value 1.03 | S. cerevisiae deletion strains, locus YNL248C, strain rpa49, stronger effect = lower value 0.998 | S. cerevisiae deletion strains, locus YNL250W, strain rad50, stronger effect = lower value 1.05 | S. cerevisiae deletion strains, locus YNL271C, strain bni1, stronger effect = lower value 1.03 | S. cerevisiae deletion strains, locus YNL298W, strain CLA4, stronger effect = lower value 1.01 | S. cerevisiae deletion strains, locus YNL307C, strain MCK1, stronger effect = lower value 1.04 | S. cerevisiae deletion strains, locus YNL322C, strain KRE1 (second series), stronger effect = lower value 1 | S. cerevisiae deletion strains, locus YNL322C, strain KRE1, stronger effect = lower value 1 | S. cerevisiae deletion strains, locus YNR049C, strain mso1, stronger effect = lower value 1.03 | S. cerevisiae deletion strains, locus YNR052C, strain pop2, stronger effect = lower value 1.02 | S. cerevisiae deletion strains, locus YOL012C, strain htz1 1.55 | S. cerevisiae deletion strains, locus YOL147C, strain pex11, stronger effect = lower value 1.02 | S. cerevisiae deletion strains, locus YOR001W, strain rrp6, stronger effect = lower value 1.02 | S. cerevisiae deletion strains, locus YOR061W, strain CKA2, stronger effect = lower value 1.01 | S. cerevisiae deletion strains, locus YOR069W, strain VPS5, stronger effect = lower value 1.01 | S. cerevisiae deletion strains, locus YOR070C, strain gyp1, stronger effect = lower value 1.03 | S. cerevisiae deletion strains, locus YOR080W, strain dia2, stronger effect = lower value 1 | S. cerevisiae deletion strains, locus YOR083W, strain WHI5, stronger effect = lower value 1.02 | S. cerevisiae deletion strains, locus YOR106W, strain vam3, stronger effect = lower value 1.02 | S. cerevisiae deletion strains, locus YOR136W, strain idh2, stronger effect = lower value 1.03 | S. cerevisiae deletion strains, locus YOR144C, strain elg1, stronger effect = lower value 1 | S. cerevisiae deletion strains, locus YOR184W, strain ser1, stronger effect = lower value 1.01 | S. cerevisiae deletion strains, locus YOR265W, strain rbl2, stronger effect = lower value 1 | S. cerevisiae deletion strains, locus YOR270C, strain vph1, stronger effect = lower value 1.05 | S. cerevisiae deletion strains, locus YOR290C, strain snf2, stronger effect = lower value 1.01 | S. cerevisiae deletion strains, locus YOR316C, strain cot1, stronger effect = lower value 1.02 | S. cerevisiae deletion strains, locus YPL051W, strain arl3, stronger effect = lower value 1 | S. cerevisiae deletion strains, locus YPL055C, strain LGE1, stronger effect = lower value 1.03 | S. cerevisiae deletion strains, locus YPL078C, strain atp4, stronger effect = lower value 1.01 | S. cerevisiae deletion strains, locus YPL106C, strain sse1, stronger effect = lower value 0.997 | S. cerevisiae deletion strains, locus YPL240C, strain hsp82, stronger effect = lower value 0.998 | S. cerevisiae deletion strains, locus YPR119W, strain clb2, stronger effect = lower value 1.02 | S. cerevisiae deletion strains, locus YPR141C, strain kar3, stronger effect = lower value 1.02 | S. cerevisiae deletion strains, locus YPR163C, strain tif3, stronger effect = lower value 1.02 | S. cerevisiae deletion strains, locus YPR167C, strain met16, stronger effect = lower value 1.02 | S. cerevisiae deletion strains, strain wtn01, stronger effect = lower value 1.02 | S. cerevisiae strains, strain wild type, stronger effect = lower value 1.01
